Data reported in the antibiotic and cytotoxicity screens of Wong et al. (2023).
Out of some 39,000 compounds screened, about 500 (1.3%) were called active. Shown is part of a subset that was picked to be rich in actives.

These compounds were tested on S. aureus RN4220 (assay: growth inhibition call (relative growth <= 0.2)). Details: 50 µM.

Compound	growth inhibition call
O=C(Nc1ccccc1)c1ccccc1O	active
C[C@H]1CN([C@@H](C)CO)C(=O)c2cccc(NC(=O)Nc3ccc4c(c3)OCO4)c2O[C@H]1CN(C)C(=O)Nc1cccc2ccccc12	inactive
COc1ccc(S(=O)(=O)Nc2ccc3c(c2)CC(=O)N([C@H](C)CO)C[C@H](C)[C@H](CN(C)Cc2ccc(Cl)c(Cl)c2)O3)cc1	inactive
C[C@@H]1CCCCO[C@@H](CN(C)Cc2ccncc2)[C@@H](C)CN([C@H](C)CO)C(=O)c2cc(NC(=O)Nc3ccc(F)cc3)ccc2O1	inactive
C[C@@H]1CN([C@H](C)CO)C(=O)c2cc(NC(=O)Nc3cccc4ccccc34)ccc2O[C@H]1CN(C)S(=O)(=O)c1cccs1	inactive
CC(=O)N1[C@@H]2c3ccc(-c4ccccc4)c(=O)n3C[C@H]1[C@H](CO)[C@H]2C(=O)N1CCN(C)CC1	inactive
C[C@H]1CCCCO[C@H](CN(C)CC2CC2)[C@@H](C)CN([C@@H](C)CO)C(=O)c2cc(NC(=O)Nc3ccc(C(F)(F)F)cc3)ccc2O1	inactive
COC(=O)[C@@H]1CC(=O)O[C@H](C)C/C=C/C=C/[C@H](O)[C@H](C)C[C@H](CC=O)[C@H](O[C@H]2O[C@H](C)[C@@H](O[C@H]3C[C@@](C)(O)[C@@H](OC(=O)CC(C)C)[C@H](C)O3)[C@H](N(C)C)[C@H]2O)[C@H]1OC	active
C[C@@H]1CN([C@@H](C)CO)C(=O)c2cc(NC(=O)Nc3cccc4ccccc34)ccc2O[C@@H]1CN(C)S(=O)(=O)c1ccc(F)cc1	inactive
COc1ccc(NC(=O)Nc2ccc3c(c2)C(=O)N([C@@H](C)CO)C[C@@H](C)[C@@H](CN(C)S(=O)(=O)c2cn(C)cn2)O3)cc1	inactive
C[C@@H]1CN([C@H](C)CO)C(=O)c2cccc(NS(C)(=O)=O)c2O[C@H]1CN(C)C(=O)Nc1ccccc1	inactive
COc1cccc(S(=O)(=O)N(C)C[C@H]2OCc3cn(nn3)CCCC(=O)N([C@H](C)CO)C[C@@H]2C)c1	inactive
C[C@H](CO)N1C[C@H](C)[C@@H](CN(C)C(=O)Nc2ccccc2)OCCCC[C@H](C)Oc2ccc(NC(=O)Nc3cccc4ccccc34)cc2C1=O	inactive
COCC#Cc1ccc([C@H]2[C@@H](CO)N3C(=O)CN(C(=O)c4ccncc4)C[C@H]23)cc1	inactive
C[C@H](CO)N1C[C@H](C)[C@@H](CN(C)Cc2ccccc2)OCCCC[C@H](C)Oc2ccc(NC(=O)C3CCCCC3)cc2C1=O	inactive
C[C@@H]1CCCCO[C@@H](CN(C)CC2CC2)[C@H](C)CN([C@@H](C)CO)C(=O)c2cc(NC(=O)Nc3ccc(C(F)(F)F)cc3)ccc2O1	inactive
CN[C@H](CC(C)C)C(=O)N[C@H]1C(=O)N[C@@H](CC(N)=O)C(=O)N[C@H]2C(=O)N[C@H]3C(=O)N[C@H](C(=O)N[C@H](C(=O)O)c4cc(O)cc(O)c4-c4cc3ccc4O)[C@H](O)c3ccc(c(Cl)c3)Oc3cc2cc(c3O[C@@H]2O[C@H](CO)[C@@H](O)[C@H](O)[C@H]2O[C@H]2C[C@](C)(N)[C@H](O)[C@H](C)O2)Oc2ccc(cc2Cl)[C@H]1O	active
C[C@@H]1CN([C@H](C)CO)C(=O)Cc2cc(NC(=O)Nc3ccc(C(F)(F)F)cc3)ccc2O[C@@H]1CN(C)C(=O)Nc1cccc2ccccc12	inactive
CCCCCCc1ccc(O)cc1O [listing 2 of 2 here]	active
COc1ccc2cc(-c3cc(-c4cc(Cl)cc(Cl)c4)nn3[C@@H](C)c3ccc(C(=O)NCCC(=O)O)cc3)ccc2c1	inactive
Cc1noc(C)c1S(=O)(=O)N(C)C[C@@H]1OCCCC[C@H](C)Oc2ccc(NC(=O)Nc3cccc4ccccc34)cc2C(=O)N([C@H](C)CO)C[C@H]1C	inactive
Cc1ccc(S(=O)(=O)N(C)C[C@H]2Oc3c(NC(=O)Nc4ccc(C(F)(F)F)cc4)cccc3C(=O)N([C@H](C)CO)C[C@H]2C)cc1	inactive
O=C(C[C@H]1CC[C@@H]2[C@H](COC[C@@H](O)CN2C(=O)Nc2cccc(F)c2)O1)NCCCN1CCOCC1	inactive
C[C@H](CO)N1C[C@H](C)[C@H](CN(C)Cc2ccc(C(=O)Nc3ccccc3N)cc2)Oc2ccc(NC(=O)Cn3cnnn3)cc2C1=O	inactive
CC(=O)N[C@@H](CCCNC(=N)N)C(=O)N[C@H]1CSSC[C@@H](C(N)=O)NC(=O)[C@H](Cc2c[nH]c3ccccc23)NC(=O)[C@H](CCCNC(=N)N)NC(=O)[C@@H](Cc2ccccc2)NC(=O)[C@H](Cc2cnc[nH]2)NC(=O)[C@@H](C)NC1=O	inactive

Compound	growth inhibition call
O=C(C[C@H]1C=C[C@H](NC(=O)c2cccc(F)c2)[C@@H](CO)O1)NCCN1CCCC1	inactive
N#CC(c1ccc(Cl)cc1)c1c(Cl)cc(-n2ncc(=O)[nH]c2=O)cc1Cl (stereo not drawn)	active
O=C1O[C@@H](c2ccccc2)[C@@H](c2ccccc2)N2[C@@H](c3ccc(O)cc3)[C@]3(C(=O)Nc4ccc(C#CC5=CCCCC5)cc43)[C@@H](C(=O)N3CCCCCCC3)[C@H]12	inactive
CC[C@H](C)[C@H](N)C1=N[C@H](C(=O)N[C@@H](CC(C)C)C(=O)N[C@@H]2CCC(=O)[O][Zn][O]C(=O)C[C@H]3NC(=O)[C@H](Cc4c[nH]cn4)NC(=O)[C@@H](Cc4ccccc4)NC(=O)[C@H]([C@@H](C)CC)NC(=O)[C@@H](CCCN)NC(=O)[C@H](CCCCNC(=O)[C@H](CC(N)=O)NC3=O)NC(=O)[C@H]([C@@H](C)CC)NC2=O)CS1	active
CSc1ccc2c(c1)N(CCC1CCCCN1C)c1ccccc1S2.Cl (stereo not drawn)	inactive
C[C@H](CO)N1C[C@H](C)[C@@H](CN(C)C(=O)NC2CCCCC2)Oc2ccc(NC(=O)Nc3cccc4ccccc34)cc2C1=O	inactive
CC1=C(C(=O)O)N2C(=O)[C@@H](NC(=O)[C@H](N)c3ccc(O)cc3)[C@H]2SC1	active
C[C@@H]1CN([C@@H](C)CO)C(=O)c2cc(NC(=O)C3CCCCC3)ccc2O[C@@H](C)CCCCO[C@H]1CN(C)Cc1ccc(C(F)(F)F)cc1	inactive
CS(=O)(=O)N1[C@@H]2c3ccc(-c4cccc(F)c4)c(=O)n3C[C@H]1[C@H](CO)[C@H]2C(=O)N1CCOCC1	inactive
C[C@@H]1CN([C@@H](C)CO)C(=O)c2cccc(NS(=O)(=O)c3ccc(F)cc3)c2O[C@@H]1CN(C)S(C)(=O)=O	inactive
O=C(N[C@@H](c1ccccc1)c1ccc2ccccc2n1)C1CCN(CCOc2ccc(Cl)cc2Cl)CC1	inactive
Cc1noc(C)c1S(=O)(=O)Nc1ccc2c(c1)CC(=O)N([C@@H](C)CO)C[C@H](C)[C@@H](CN(C)Cc1ccncc1)O2	inactive
COc1ccccc1S(=O)(=O)N(C)C[C@@H]1OCc2cnnn2CCCC(=O)N([C@H](C)CO)C[C@@H]1C	inactive
CCCCCCc1ccc(O)cc1O [listing 1 of 2 here]	active
CC(C)=CCc1c2c(c3occ(-c4ccc(O)cc4)c(=O)c3c1O)C=CC(C)(C)O2	inactive
CC1(C)S[C@@H]2[C@H](NC(=O)[C@H](N)c3ccccc3)C(=O)N2[C@H]1C(=O)OCOC(=O)[C@@H]1N2C(=O)C[C@H]2S(=O)(=O)C1(C)C	active
CCCCCOc1ccc([C@H]2C(C(=O)c3ccc4c(c3)OCCO4)=C(O)C(=O)N2Cc2ccco2)cc1	inactive
C=CC[C@@H](CC(=O)NCCO)C(=O)NCCOC(=O)[C@H](CC=C)NC(=O)OCC1c2ccccc2-c2ccccc21	inactive
C[C@@H]1CN([C@H](C)CO)C(=O)c2cccc(NS(=O)(=O)c3ccc(F)cc3)c2O[C@H]1CN(C)S(=O)(=O)c1cccs1	inactive
CCC1OC(=O)CC(O)C(C)C(OC2OC(C)C(OC3CC(C)(O)C(O)C(C)O3)C(N(C)C)C2O)C(CC=O)CC(C)C(=O)C=CC(C)=CC1COC1OC(C)C(O)C(OC)C1OC.O=C(O)C(O)C(O)C(=O)O (stereo not drawn)	active
C[C@H](O)C#Cc1cnc2c(c1)C(=O)N([C@@H](C)CO)C[C@H](C)[C@@H](CN(C)C(=O)Nc1ccc(C(F)(F)F)cc1)O2	inactive
C[C@@H]1CCCCO[C@@H](CN(C)C(=O)CCCN(C)C)[C@H](C)CN([C@@H](C)CO)C(=O)c2cc(NC(=O)Nc3ccc(F)cc3)ccc2O1	inactive
O=P(O)(O)CN(CCN(CP(=O)(O)O)CP(=O)(O)O)CP(=O)(O)O	inactive
O=C1O[C@H](c2ccccc2)[C@H](c2ccccc2)N2[C@H]1[C@@H](C(=O)O)[C@]1(C(=O)Nc3ccc(Cl)cc31)[C@H]2c1ccc(F)cc1	active
C[C@H](CO)N1C[C@H](C)[C@H](CN(C)C(=O)c2ccccc2)OCCCC[C@H](C)Oc2ccc(NC(=O)CCC(F)(F)F)cc2C1=O	inactive

Compound	growth inhibition call
CS(=O)(=O)N1C[C@H](NC(=O)C2CC2)[C@H]2OCCC[C@H]21	inactive
COc1ccc(NC(=O)Nc2ccc3c(c2)C(=O)N([C@H](C)CO)C[C@@H](C)[C@H](CN(C)CC2CC2)OCCCC[C@@H](C)O3)cc1	inactive
CN(C)CC(=O)N[C@H]1CC[C@@H](CC(=O)O)O[C@H]1CO	inactive
c1ccc(Nc2nc3c(ccc4ccccc43)s2)cc1	inactive
CN1CCN(C(=O)C[C@H]2CC[C@H]3[C@@H](COc4ccc(NC(=O)c5cscn5)cc4C(=O)N3C)O2)CC1	inactive
O=C(NCC(F)(F)F)[C@H]1[C@H](CO)[C@H]2Cn3c(cccc3=O)[C@@H]1N2C(=O)C1CCC1	inactive
CCOC(=O)OC(C)OC(=O)C1N2C(=O)C(NC(=O)C(N)c3ccccc3)C2SC1(C)C.Cl (stereo not drawn)	active
CC[C@H]1OC(=O)[C@H](C)[C@@H](O[C@H]2C[C@@](C)(OC)[C@@H](O)[C@H](C)O2)[C@H](C)[C@@H](O[C@@H]2O[C@H](C)C[C@H](N(C)C)[C@H]2O)[C@](C)(O)C[C@@H](C)C(=O)[C@H](C)[C@@H](O)[C@]1(C)O	active
CC(C)NC(=O)N(C)C[C@@H]1Oc2ccc(NS(=O)(=O)c3cccs3)cc2CC(=O)N([C@@H](C)CO)C[C@@H]1C	inactive
C[C@H]1CN([C@@H](C)CO)C(=O)Cc2cc(NS(=O)(=O)c3cn(C)cn3)ccc2O[C@@H]1CN(C)C(=O)Nc1ccc2c(c1)OCO2	inactive
C[C@@H]1CCCCO[C@@H](CN(C)CC2CC2)[C@@H](C)CN([C@H](C)CO)C(=O)c2cc(NC(=O)Nc3ccc(C(F)(F)F)cc3)ccc2O1	inactive
Cn1cnc(CCNC(=O)C[C@@H]2CC[C@@H]3[C@H](COC[C@H](O)CN3C(=O)Nc3ccc(C(F)(F)F)cc3)O2)c1	active
O=C(CCCCCCC(=O)N/N=C/c1cc(I)cc(I)c1O)NO	inactive
CCOc1ccc(Nc2c3ccccc3nc3ccccc23)cc1	inactive
Cc1ccc(S(=O)(=O)Nc2ccc3c(c2)C(=O)N([C@@H](C)CO)C[C@H](C)[C@@H](CN(C)C(=O)Nc2ccc(C(F)(F)F)cc2)OCCCC[C@H](C)O3)cc1	inactive
CC1(C)SC2C(NC(=O)C(C(=O)[O-])c3ccccc3)C(=O)N2C1C(=O)[O-].[Na+].[Na+] (stereo not drawn)	active
O=C1OC2(c3ccc(O)cc3Oc3cc(O)ccc32)c2ccccc21	inactive
C[C@@H]1CCCCO[C@H](CN(C)C(=O)Nc2cccc3ccccc23)[C@H](C)CN([C@@H](C)CO)C(=O)c2cc(N(C)C)ccc2O1	inactive
CC1(C)S[C@H]2[C@@H](NC(=O)[C@@H](N)c3ccccc3)C(=O)N2[C@@H]1C(=O)O	inactive
C[C@H]1CN([C@@H](C)CO)C(=O)c2cc(NS(C)(=O)=O)ccc2O[C@H]1CN(C)C(=O)NC1CCCCC1	inactive
CN(c1ncccc1CNc1nc(Nc2ccc3c(c2)CC(=O)N3)ncc1C(F)(F)F)S(C)(=O)=O	inactive
O=C(C[C@@H]1C=C[C@@H](NS(=O)(=O)c2ccc(F)cc2)[C@H](CO)O1)N1CCC(Cc2ccccc2)CC1	inactive
C[C@@H]1CN([C@H](C)CO)C(=O)c2cccc(NC(=O)c3nc4ccccc4s3)c2O[C@@H]1CN(C)Cc1ccc(Cl)c(Cl)c1	inactive
